Experiment in all cases: DAPPL (digital affinity profiling via proximity ligation, sequencing); 10 mM Tris-HCl pH 7.5, 50 mM NaCl, 1 mM DTT, 4% glycerol, room temperature, 30 min; GST-TFs on glutathione beads, 16-mer random dsDNA library, 0.1% formaldehyde crosslink after washing; high values mean tight binding
For assay [1], the target named is T1, FEV (Homo sapiens, UniProt Q99581 1-238).
T1 sequence: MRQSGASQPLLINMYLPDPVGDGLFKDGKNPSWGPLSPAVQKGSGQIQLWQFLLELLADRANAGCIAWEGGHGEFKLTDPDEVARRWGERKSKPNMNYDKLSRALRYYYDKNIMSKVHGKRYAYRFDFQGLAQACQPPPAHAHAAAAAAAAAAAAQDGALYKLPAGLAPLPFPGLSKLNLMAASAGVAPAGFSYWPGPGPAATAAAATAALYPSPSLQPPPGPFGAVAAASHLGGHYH
Particulars: protein: recombinant; tags: N-terminal GST; dsDNA, one strand shown. In outline: (§1)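 Pools were built from human transcription factors expressed in yeast as GST fusions, captured on glutathione beads and DNA-barcoded, along with a tag-only sample. Incubation with 200 nmole of a 16-mer random double-stranded DNA library lasted 30 min at room temperature in Tris/NaCl/DTT/glycerol buffer, and was followed by washing, 0.1% formaldehyde crosslinking, proximity ligation, PCR amplification and Illumina NextSeq500 sequencing. Binding signal is the quotient of each hexamer's read frequency for a factor and its frequency for the tag-only sample.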

Assay [2] has as its target ETV5 (Homo sapiens, UniProt P41161 1-510). Particulars: protein: recombinant; tags: N-terminal GST; dsDNA, one strand shown. Put shortly:
as §1

For assay [3], the target named is HSF1 (Homo sapiens, UniProt Q00613 1-529). The note with it: protein: recombinant; tags: N-terminal GST; chain copies: 3; dsDNA, one strand shown. In outline: as §1
Chain of HSF1 (Q00613 whole entry): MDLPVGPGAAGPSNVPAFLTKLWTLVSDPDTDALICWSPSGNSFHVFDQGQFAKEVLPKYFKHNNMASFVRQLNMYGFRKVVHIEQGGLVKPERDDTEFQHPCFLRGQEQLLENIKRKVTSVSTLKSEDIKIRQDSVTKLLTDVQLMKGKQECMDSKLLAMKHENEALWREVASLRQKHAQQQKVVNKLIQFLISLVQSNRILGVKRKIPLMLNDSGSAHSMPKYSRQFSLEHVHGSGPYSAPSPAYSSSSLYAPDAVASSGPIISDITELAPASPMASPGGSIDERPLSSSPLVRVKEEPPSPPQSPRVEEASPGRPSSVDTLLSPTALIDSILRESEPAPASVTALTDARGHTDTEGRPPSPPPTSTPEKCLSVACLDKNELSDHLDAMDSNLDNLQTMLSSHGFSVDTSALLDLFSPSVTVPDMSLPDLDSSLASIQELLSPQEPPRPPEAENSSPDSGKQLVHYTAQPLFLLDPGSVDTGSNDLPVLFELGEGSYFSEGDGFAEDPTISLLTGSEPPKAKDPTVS
Assay [4] deals with T2, SPIC (Homo sapiens, UniProt Q8N5J4 1-248).
T2 sequence: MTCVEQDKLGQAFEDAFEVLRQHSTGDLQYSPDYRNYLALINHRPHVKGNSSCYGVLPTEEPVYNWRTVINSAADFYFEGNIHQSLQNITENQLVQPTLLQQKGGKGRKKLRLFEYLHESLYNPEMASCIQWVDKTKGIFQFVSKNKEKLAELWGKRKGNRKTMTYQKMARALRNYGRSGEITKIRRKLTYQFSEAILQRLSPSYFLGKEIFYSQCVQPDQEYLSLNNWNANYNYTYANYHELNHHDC
Particulars: protein: recombinant; tags: N-terminal GST; dsDNA, one strand shown. In outline:
as §1

Assay [5] has as its target ELF4 (Homo sapiens, UniProt Q99607 1-663). The note with it: protein: recombinant; tags: N-terminal GST; dsDNA, one strand shown. Put shortly: as §1
The target of assay [6] is T3, ELK4 (Homo sapiens, UniProt P28324-2 1-405).
T3 sequence: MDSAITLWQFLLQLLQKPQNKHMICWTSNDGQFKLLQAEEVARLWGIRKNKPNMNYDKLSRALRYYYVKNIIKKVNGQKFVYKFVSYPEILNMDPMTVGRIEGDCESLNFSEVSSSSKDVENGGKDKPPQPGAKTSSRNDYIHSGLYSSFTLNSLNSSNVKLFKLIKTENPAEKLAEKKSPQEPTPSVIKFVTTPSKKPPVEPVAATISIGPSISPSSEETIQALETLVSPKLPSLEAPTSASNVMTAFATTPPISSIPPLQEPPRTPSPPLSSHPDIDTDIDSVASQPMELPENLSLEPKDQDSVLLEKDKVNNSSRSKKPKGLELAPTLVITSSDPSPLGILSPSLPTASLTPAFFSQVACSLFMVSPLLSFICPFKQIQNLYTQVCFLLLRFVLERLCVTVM
Particulars: protein: recombinant; tags: N-terminal GST; dsDNA, one strand shown. In outline: as §1

Assay [7] concerns the target T4, ETV2 (Homo sapiens, UniProt O00321 1-342).
T4 sequence: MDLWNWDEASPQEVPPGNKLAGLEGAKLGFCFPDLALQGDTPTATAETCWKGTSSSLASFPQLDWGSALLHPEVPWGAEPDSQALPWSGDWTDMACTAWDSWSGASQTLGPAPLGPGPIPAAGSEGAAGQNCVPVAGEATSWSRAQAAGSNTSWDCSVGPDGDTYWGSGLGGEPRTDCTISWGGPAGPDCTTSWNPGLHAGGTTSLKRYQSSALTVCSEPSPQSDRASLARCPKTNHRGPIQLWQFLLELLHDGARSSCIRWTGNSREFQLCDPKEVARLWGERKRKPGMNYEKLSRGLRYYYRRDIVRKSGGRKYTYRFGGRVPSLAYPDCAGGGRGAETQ
The note with it: protein: recombinant; tags: N-terminal GST; dsDNA, one strand shown. Put shortly:
as §1

Assay [8] concerns the target T5, ELF3 (Homo sapiens, UniProt P78545 1-371).
T5 sequence: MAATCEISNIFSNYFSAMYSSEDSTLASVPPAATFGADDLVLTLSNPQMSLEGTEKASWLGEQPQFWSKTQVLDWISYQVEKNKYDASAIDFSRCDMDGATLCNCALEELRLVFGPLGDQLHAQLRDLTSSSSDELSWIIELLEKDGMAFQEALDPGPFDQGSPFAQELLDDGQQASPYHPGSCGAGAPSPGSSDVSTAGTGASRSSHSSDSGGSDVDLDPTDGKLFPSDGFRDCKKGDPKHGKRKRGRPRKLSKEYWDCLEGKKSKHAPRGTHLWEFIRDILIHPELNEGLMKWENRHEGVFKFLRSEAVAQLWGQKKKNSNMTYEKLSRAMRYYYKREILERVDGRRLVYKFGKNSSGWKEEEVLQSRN
Particulars: protein: recombinant; tags: N-terminal GST; dsDNA, one strand shown. Put shortly: as §1

In assay [9] the target is CRX (Homo sapiens, UniProt O43186 1-299). The note with it: protein: recombinant; tags: N-terminal GST; dsDNA, one strand shown. Put shortly:
as §1

The target of assay [10] is ETV1 (Homo sapiens, UniProt P50549 1-477). Particulars: protein: recombinant; tags: N-terminal GST; dsDNA, one strand shown. Put shortly: as §1
Chain of ETV1 (P50549 whole entry): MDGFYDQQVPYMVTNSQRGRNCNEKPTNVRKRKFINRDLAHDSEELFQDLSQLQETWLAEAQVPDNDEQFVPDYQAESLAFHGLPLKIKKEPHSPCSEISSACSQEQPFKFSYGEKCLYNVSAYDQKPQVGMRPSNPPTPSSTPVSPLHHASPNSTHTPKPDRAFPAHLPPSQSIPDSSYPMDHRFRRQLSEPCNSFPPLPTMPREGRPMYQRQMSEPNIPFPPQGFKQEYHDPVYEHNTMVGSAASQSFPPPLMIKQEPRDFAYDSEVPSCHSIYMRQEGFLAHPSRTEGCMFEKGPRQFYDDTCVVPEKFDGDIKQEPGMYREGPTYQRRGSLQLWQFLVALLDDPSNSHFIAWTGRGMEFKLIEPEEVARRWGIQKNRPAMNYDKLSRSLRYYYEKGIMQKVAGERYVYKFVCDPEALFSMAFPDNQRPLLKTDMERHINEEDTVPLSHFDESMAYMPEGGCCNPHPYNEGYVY
For assay [11], the target named is T6, ERF (Homo sapiens, UniProt P50548 1-548).
T6 sequence: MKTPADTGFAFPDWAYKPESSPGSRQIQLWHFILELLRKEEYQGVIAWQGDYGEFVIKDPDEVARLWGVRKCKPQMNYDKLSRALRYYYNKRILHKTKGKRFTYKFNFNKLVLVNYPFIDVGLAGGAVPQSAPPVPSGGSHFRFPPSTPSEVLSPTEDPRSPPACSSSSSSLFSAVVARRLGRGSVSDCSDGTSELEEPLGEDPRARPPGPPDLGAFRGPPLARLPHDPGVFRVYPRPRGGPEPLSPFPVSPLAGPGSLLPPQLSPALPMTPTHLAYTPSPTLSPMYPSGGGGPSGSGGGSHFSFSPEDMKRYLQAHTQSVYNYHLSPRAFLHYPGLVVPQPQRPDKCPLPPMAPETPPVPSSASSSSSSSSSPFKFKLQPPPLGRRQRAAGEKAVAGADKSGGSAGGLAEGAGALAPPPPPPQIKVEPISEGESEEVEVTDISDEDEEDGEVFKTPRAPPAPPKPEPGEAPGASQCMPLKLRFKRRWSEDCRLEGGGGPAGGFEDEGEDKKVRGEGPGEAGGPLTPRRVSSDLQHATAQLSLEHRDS
The note with it: protein: recombinant; tags: N-terminal GST; dsDNA, one strand shown. In outline:
as §1

The target of assay [12] is T7, ETV3L (Homo sapiens, UniProt Q6ZN32 1-361).
T7 sequence: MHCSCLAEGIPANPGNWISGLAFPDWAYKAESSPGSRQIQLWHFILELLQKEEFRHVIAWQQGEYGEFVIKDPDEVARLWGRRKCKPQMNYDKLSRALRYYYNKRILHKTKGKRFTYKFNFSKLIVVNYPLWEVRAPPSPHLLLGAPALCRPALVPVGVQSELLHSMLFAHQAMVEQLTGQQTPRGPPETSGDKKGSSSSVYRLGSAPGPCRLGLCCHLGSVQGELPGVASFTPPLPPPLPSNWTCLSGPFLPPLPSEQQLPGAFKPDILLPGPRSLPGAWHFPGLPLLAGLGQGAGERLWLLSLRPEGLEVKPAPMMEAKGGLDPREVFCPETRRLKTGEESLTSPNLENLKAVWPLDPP
Particulars: protein: recombinant; tags: N-terminal GST; dsDNA, one strand shown. In outline:
as §1

The target in assay [13] is T8, ETS2 (Homo sapiens, UniProt P15036 1-469).
T8 sequence: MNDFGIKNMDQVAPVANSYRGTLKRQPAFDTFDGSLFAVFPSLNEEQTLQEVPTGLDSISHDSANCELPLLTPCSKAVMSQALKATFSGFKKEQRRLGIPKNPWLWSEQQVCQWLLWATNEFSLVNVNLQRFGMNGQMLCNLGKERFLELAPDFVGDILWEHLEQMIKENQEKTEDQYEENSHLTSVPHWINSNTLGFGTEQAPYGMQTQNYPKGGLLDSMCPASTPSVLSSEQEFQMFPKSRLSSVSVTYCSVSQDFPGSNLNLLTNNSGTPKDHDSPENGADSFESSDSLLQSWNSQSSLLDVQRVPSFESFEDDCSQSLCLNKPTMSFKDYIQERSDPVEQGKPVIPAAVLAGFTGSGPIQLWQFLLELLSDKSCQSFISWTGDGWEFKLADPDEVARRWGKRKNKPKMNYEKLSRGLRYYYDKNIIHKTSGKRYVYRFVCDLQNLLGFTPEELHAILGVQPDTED
The note with it: protein: recombinant; tags: N-terminal GST; dsDNA, one strand shown. In outline: as §1

Assay [14] addresses T9, SPDEF (Homo sapiens, UniProt O95238 1-335).
T9 sequence: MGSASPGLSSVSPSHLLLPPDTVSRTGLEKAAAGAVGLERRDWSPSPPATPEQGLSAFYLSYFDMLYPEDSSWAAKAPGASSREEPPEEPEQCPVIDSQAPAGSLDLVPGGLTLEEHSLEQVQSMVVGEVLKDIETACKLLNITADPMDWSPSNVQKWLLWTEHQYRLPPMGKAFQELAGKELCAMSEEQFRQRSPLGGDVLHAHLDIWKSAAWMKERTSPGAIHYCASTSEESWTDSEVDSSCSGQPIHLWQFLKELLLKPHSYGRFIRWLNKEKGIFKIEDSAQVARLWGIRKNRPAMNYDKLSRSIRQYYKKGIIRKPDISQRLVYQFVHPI
Particulars: protein: recombinant; tags: N-terminal GST; dsDNA, one strand shown. Put shortly:
as §1

Assay [15] addresses T10, ETV7 (Homo sapiens, UniProt Q9Y603 1-341).
T10 sequence: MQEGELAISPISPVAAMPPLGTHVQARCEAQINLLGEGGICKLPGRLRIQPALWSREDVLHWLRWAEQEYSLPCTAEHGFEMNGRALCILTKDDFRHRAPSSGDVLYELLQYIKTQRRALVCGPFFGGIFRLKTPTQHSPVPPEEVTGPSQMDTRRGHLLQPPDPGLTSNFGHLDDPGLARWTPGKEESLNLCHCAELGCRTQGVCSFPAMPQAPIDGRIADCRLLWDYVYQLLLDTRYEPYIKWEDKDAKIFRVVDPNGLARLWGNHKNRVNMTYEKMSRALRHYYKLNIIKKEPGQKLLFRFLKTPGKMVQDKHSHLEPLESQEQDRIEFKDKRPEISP
Particulars: protein: recombinant; tags: N-terminal GST; dsDNA, one strand shown. In outline:
as §1

Assay [16] has as its target T11, ELF5 (Homo sapiens, UniProt Q9UKW6-2 1-255).
T11 sequence: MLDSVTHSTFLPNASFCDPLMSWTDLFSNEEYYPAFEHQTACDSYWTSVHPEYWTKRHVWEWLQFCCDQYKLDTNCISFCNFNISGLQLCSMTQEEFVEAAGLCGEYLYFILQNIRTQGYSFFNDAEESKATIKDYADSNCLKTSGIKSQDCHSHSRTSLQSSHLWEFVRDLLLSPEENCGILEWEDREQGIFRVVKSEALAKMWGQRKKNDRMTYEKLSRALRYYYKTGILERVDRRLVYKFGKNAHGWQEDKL
The note with it: protein: recombinant; tags: N-terminal GST; dsDNA, one strand shown. Put shortly:
as §1

The target in assay [17] is T12, ETV3 (Homo sapiens, UniProt P41162-2 1-143).
T12 sequence: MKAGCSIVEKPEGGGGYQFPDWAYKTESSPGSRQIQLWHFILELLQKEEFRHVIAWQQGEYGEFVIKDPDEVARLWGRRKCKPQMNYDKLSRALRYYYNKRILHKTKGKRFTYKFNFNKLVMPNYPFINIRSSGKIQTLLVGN
Particulars: protein: recombinant; tags: N-terminal GST; dsDNA, one strand shown. In outline: as §1

The target of assay [18] is ETV6 (Homo sapiens, UniProt P41212 1-452). Particulars: protein: recombinant; tags: N-terminal GST; dsDNA, one strand shown. In outline:
as §1

In PMC7862700, “An all-to-all approach to the identification of sequence-specific readers for epigenetic DNA modifications on cytosine” one finds binding signal data, which are given here for one sequence.

Chain of ETV5 (P41161 whole entry): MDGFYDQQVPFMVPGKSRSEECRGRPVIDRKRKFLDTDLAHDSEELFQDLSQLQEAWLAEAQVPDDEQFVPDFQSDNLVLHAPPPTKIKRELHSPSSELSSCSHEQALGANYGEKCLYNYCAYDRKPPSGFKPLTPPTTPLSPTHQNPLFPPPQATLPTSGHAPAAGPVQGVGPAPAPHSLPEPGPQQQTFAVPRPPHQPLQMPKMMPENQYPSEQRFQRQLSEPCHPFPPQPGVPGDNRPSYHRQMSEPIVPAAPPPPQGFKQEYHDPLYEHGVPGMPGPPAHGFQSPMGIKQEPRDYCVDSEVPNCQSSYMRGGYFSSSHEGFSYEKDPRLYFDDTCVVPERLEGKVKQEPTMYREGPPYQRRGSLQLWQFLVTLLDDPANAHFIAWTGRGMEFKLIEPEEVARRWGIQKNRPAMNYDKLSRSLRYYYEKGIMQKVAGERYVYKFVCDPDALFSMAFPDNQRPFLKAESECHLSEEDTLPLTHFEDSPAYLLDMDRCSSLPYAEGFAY
Chain of ELF4 (Q99607 whole entry): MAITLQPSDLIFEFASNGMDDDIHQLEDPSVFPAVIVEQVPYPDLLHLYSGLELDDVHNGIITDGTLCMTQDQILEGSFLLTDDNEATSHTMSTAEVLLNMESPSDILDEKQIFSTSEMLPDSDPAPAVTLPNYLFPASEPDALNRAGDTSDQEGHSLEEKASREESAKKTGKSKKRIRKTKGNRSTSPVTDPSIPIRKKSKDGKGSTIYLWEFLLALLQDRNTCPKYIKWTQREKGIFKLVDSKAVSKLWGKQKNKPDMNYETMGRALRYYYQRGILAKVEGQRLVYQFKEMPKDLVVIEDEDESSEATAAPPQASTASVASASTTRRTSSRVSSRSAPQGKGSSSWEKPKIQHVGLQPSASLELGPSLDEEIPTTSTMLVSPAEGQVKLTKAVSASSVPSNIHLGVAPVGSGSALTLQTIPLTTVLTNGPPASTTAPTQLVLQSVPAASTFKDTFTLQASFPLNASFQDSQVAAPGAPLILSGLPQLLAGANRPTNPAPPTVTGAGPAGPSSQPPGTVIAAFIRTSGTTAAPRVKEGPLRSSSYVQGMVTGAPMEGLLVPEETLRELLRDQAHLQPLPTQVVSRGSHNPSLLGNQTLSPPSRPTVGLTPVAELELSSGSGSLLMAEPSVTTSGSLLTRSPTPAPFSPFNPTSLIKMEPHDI
Chain of ETV6 (P41212 whole entry): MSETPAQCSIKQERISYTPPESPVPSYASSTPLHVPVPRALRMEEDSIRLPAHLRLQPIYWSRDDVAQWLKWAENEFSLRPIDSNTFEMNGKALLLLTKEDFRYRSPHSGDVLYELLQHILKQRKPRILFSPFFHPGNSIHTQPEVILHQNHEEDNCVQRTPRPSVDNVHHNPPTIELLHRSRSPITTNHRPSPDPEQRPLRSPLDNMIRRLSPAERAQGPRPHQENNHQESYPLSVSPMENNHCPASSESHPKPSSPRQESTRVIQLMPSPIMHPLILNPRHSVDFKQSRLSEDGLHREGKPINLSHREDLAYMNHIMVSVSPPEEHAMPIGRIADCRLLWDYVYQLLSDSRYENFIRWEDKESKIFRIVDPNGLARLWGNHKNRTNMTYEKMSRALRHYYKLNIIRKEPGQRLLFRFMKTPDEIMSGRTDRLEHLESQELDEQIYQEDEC
Chain of CRX (O43186 whole entry): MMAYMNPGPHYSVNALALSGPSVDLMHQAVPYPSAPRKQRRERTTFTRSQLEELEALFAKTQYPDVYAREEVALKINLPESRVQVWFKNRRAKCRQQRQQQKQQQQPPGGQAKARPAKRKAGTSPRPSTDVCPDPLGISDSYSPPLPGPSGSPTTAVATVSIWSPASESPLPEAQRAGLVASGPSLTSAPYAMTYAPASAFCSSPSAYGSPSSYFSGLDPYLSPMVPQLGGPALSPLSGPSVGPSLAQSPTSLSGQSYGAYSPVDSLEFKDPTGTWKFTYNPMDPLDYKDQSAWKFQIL

Regarding TATTGA, the binding signal was 1.1 fold enrichment (6-mer frequency, TF over GST control) in [1]; 1.1 fold enrichment (6-mer frequency, TF over GST control) in assay [2]; 1.14 fold enrichment (6-mer frequency, TF over GST control) in [3]; 1.2 fold enrichment (6-mer frequency, TF over GST control) in [4]; 1.17 fold enrichment (6-mer frequency, TF over GST control) in assay [5]; 1.17 fold enrichment (6-mer frequency, TF over GST control) in assay [6]. Also, the binding signal in assay [7] is 1.14 fold enrichment (6-mer frequency, TF over GST control); in assay [8], 1.19 fold enrichment (6-mer frequency, TF over GST control); in assay [9], 1.29 fold enrichment (6-mer frequency, TF over GST control); in assay [10], 1.16 fold enrichment (6-mer frequency, TF over GST control); in assay [11] it was 1.12 fold enrichment (6-mer frequency, TF over GST control); in [12] it was 1.22 fold enrichment (6-mer frequency, TF over GST control). In addition, the binding signal in assay [13] was 1.12 fold enrichment (6-mer frequency, TF over GST control); in assay [14] it was 1.17 fold enrichment (6-mer frequency, TF over GST control); in [15] it was 1.14 fold enrichment (6-mer frequency, TF over GST control); in assay [16], 1.11 fold enrichment (6-mer frequency, TF over GST control); in assay [17], 1.19 fold enrichment (6-mer frequency, TF over GST control); in assay [18], 1.16 fold enrichment (6-mer frequency, TF over GST control).
